Calls of active or inactive are those of the source. How the source made its calls: active means hit-call score of the fitted dose curve at least 0.9, where 1 is the maximum; inactive means score below 0.9.

Read-out in one assay: Interferon-gamma inducible Protein 10 (IP10), CXCL10 (gene 3627)
As to the kind of experiment: BSK_hDFCGF_IP10: BioMAP Diversity Plus: hDFCGF Assay for Interferon-gamma inducible Protein 10 (IP10) Biomarker Activity (AID 2283053). To be noted: primary human foreskin fibroblasts; actives raise or lower the signal. In short, it runs like this:
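IP-10 levels, quantified by ELISA, are taken from human foreskin fibroblast cultures 24 h after chemical treatment, with DMSO serving as negative control and baseline for bidirectional analysis.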
Turning to `CC(Oc1cccc(Cl)c1)C(=O)O` (configuration not stated), the outcome was inactive.

For the compound `CCc1cccc(C)c1N(C(=O)CCl)C(C)COC` (configuration not stated), the AC50 was 20 µM (active).

On to `Cc1nn(-c2cc(NS(C)(=O)=O)c(Cl)cc2Cl)c(=O)n1C(F)F`, for which the outcome was inactive.

For `N#CSCSC#N`, the AC50 was 1.09 µM (active).

As to `Cc1ccn2nc(S(=O)(=O)Nc3c(F)cccc3F)nc2n1`, the outcome was inactive.

On to `C[N+]1(C)CCCCC1`, for which the outcome was inactive.

With `CCCOc1nn(C(=O)NS(=O)(=O)c2ccccc2C(=O)OC)c(=O)n1C`, the outcome was inactive.

Regarding `Nc1nc(N)nc(NC2CC2)n1`, the outcome was inactive.

As for `Nc1c(Cl)cc([N+](=O)[O-])cc1Cl`, the AC50 was 3.97 µM (active).

In the case of `CCc1cccc(CC)c1N(COC)C(=O)CCl`, the AC50 is 11.2 µM (active).

Regarding `CCCSP(=O)(OCC)Oc1ccc(Br)cc1Cl` (configuration not stated), the AC50 was 20 µM (active).

As for `S=C1NCCN1`, the outcome was inactive.

As for `CCOP(=S)(OCC)Oc1ccc([N+](=O)[O-])cc1`, the half-maximal activity concentration (AC50) is 20 µM (active).

As to `CCC(=O)Nc1ccc(Cl)c(Cl)c1`, the result was inactive.

Take `CCCCOC(=O)c1ccccc1C(=O)O`: the outcome was inactive.

With `C#CC(C)(C)NC(=O)c1cc(Cl)cc(Cl)c1`, the AC50 was 4.25 µM (active).

`COc1cc(OC)nc(Sc2cccc(Cl)c2C(=O)O)n1`: the outcome was inactive.

Read-out in the next assay: Urokinase-type plasminogen activator receptor (uPAR), PLAUR (gene 5329)
As to the kind of experiment: BSK_CASM3C_uPAR: BioMAP Diversity Plus: CASM3C Assay for Urokinase-type plasminogen activator receptor (uPAR) Biomarker Activity (AID 2283054).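 Further: cell-surface uPAR protein level quantified by ELISA.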 To be noted: primary human coronary artery smooth muscle cells; actives raise or lower the signal.
For the compound `CN(C)C(=O)Nc1cccc(C(F)(F)F)c1`, the outcome was inactive.

`COP(=O)(NC(C)=O)SC` (configuration not stated): the outcome was inactive.

As to `CN(C)NC(=O)CCC(=O)O`, the outcome was inactive.

Consider `C[Si](Cn1cncn1)(c1ccc(F)cc1)c1ccc(F)cc1`, for which the outcome was inactive.

Take `CCCOCC(=Nc1ccc(Cl)cc1C(F)(F)F)n1ccnc1`: the result was inactive.

As for `CC1=NNC(=O)N(/N=C/c2cccnc2)C1`, the result was inactive.

Take `C#CCC1=C(C)C(OC(=O)C2C(C=C(C)C)C2(C)C)CC1=O` (configuration not stated): the outcome was inactive.

Consider `COP(=O)(OC)C(O)C(Cl)(Cl)Cl` (configuration not stated), for which the outcome was inactive.

Consider `COP(=O)(OC)SCn1c(=O)oc2cc(Cl)cnc21`, for which the AC50 was 35.5 µM (active).

As to `CCOP(=S)(Oc1cnc(C(C)(C)C)nc1)OC(C)C` (configuration not stated), the result was inactive.

Consider `CNC(=O)ON=C(SC)C(=O)N(C)C`, for which the result was inactive.

As for `CCOP(=S)(OCC)SCCSCC`, the outcome was inactive.

With `CNc1cnn(-c2cccc(C(F)(F)F)c2)c(=O)c1Cl`, the result was inactive.

Turning to `CN1COCN(Cc2cnc(Cl)s2)C1=N[N+](=O)[O-]`, the outcome was inactive.

Take `CCCCSP(=O)(SCCCC)SCCCC`: the outcome was inactive.

With `CC(C1CC1)C(O)(Cn1cncn1)c1ccc(Cl)cc1` (configuration not stated), the outcome was inactive.

As for `CC[C@H](C)[C@H]1O[C@]2(C=C[C@@H]1C)C[C@@H]1C[C@@H](C/C=C(\C)[C@@H](O[C@H]3C[C@H](OC)[C@@H](O[C@H]4C[C@H](OC)[C@@H](NC)[C@H](C)O4)[C@H](C)O3)[C@@H](C)/C=C/C=C3\CO[C@@H]4[C@H](O)C(C)=C[C@@H](C(=O)O1)[C@]34O)O2`, the AC50 is 12.3 µM (active).

Take `CC(C)=CC1C(C(=O)OCN2C(=O)C3=C(CCCC3)C2=O)C1(C)C` (configuration not stated): the result was inactive.

Consider `CC(Oc1cccc(Cl)c1)C(=O)O` (configuration not stated), for which the result was inactive.

Take `CCc1cccc(C)c1N(C(=O)CCl)C(C)COC` (configuration not stated): the result was inactive.

For `Cc1nn(-c2cc(NS(C)(=O)=O)c(Cl)cc2Cl)c(=O)n1C(F)F`, the outcome was inactive.

As for `N#CSCSC#N`, the AC50 is 30.6 µM (active).

Turning to `Cc1ccn2nc(S(=O)(=O)Nc3c(F)cccc3F)nc2n1`, the result was inactive.

Take `C[N+]1(C)CCCCC1`: the result was inactive.

On to `CCCOc1nn(C(=O)NS(=O)(=O)c2ccccc2C(=O)OC)c(=O)n1C`, for which the outcome was inactive.

Consider `Nc1nc(N)nc(NC2CC2)n1`, for which the outcome was inactive.

Take `Nc1c(Cl)cc([N+](=O)[O-])cc1Cl`: the result was inactive.

`CCc1cccc(CC)c1N(COC)C(=O)CCl`: the outcome was inactive.

With `CCCSP(=O)(OCC)Oc1ccc(Br)cc1Cl` (configuration not stated), the outcome was inactive.

`S=C1NCCN1`: the outcome was inactive.

On to `CCOP(=S)(OCC)Oc1ccc([N+](=O)[O-])cc1`, for which the outcome was inactive.

Regarding `CCC(=O)Nc1ccc(Cl)c(Cl)c1`, the outcome was inactive.

`CCCCOC(=O)c1ccccc1C(=O)O`: the outcome was inactive.

With `C#CC(C)(C)NC(=O)c1cc(Cl)cc(Cl)c1`, the outcome was inactive.

As for `COc1cc(OC)nc(Sc2cccc(Cl)c2C(=O)O)n1`, the outcome was inactive.

For orientation: AC50 means the midpoint of the concentration-response curve, whichever way the signal moves.

The values above are taken from PubChem BioAssay (EPA / NIEHS).
